This note sets out measurements from PubChem BioAssay AID588728 (Vanderbilt Specialized Chemistry Center, 2011).

The assay deals with Metabotropic glutamate receptor 3 (Rattus norvegicus) (UniProt P31422). The experiment in a line: mGluR5 PAM selectivity profiling against rat mGluR3, glutamate response modulation, fold shift by Tl+ flux in HEK/GIRK cells (AID 588728). The conditions noted are these: HEK/GIRK rat mGluR3, thallium flux, glutamate CRC fold shift, at 10 µM; Emax: measured here: glutamate max response with compound.
Metabotropic glutamate receptor 3 (Rattus norvegicus), sequence (P31422 whole entry, looked up): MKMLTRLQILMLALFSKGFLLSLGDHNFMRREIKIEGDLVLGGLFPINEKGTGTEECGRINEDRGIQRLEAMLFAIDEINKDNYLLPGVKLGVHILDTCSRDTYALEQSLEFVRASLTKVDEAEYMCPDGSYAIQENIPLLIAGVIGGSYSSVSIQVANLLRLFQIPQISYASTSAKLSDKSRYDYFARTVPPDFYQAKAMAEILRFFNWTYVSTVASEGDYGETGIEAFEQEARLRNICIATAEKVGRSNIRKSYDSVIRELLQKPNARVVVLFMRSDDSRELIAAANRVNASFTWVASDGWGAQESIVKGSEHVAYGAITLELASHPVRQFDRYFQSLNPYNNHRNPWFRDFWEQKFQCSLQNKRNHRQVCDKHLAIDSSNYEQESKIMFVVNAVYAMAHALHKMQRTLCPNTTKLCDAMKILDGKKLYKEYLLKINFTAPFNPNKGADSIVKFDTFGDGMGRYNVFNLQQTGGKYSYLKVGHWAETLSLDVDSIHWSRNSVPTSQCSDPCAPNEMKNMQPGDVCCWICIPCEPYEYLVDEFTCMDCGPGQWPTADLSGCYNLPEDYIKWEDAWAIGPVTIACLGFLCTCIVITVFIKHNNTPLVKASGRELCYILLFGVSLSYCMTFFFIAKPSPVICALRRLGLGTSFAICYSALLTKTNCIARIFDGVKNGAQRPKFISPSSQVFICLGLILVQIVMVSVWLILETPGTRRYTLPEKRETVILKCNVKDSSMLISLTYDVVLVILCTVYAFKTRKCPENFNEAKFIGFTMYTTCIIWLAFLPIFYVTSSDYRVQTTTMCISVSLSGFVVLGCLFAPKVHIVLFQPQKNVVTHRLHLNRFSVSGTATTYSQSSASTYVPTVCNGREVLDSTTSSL

Active and inactive are the calls of the source.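 The calls were made as follows: active = compound at 10 µM that moves glutamate potency by over twofold either way, or clearly lowers or raises peak response; inactive = the rest.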

By Emax is commonly meant the greatest response seen or fitted, relative to the assay's reference. Turning to `C[C@@H](NC(=O)c1ccc(C#Cc2cccc(F)c2)cn1)C(C)(C)O`, the Emax is 89% and the fold shift is 0.95 (inactive).

As for `CC1(NC(=O)c2ccc(C#Cc3cccc(F)c3)cn2)COC1`, the Emax turned out to be 84% and the fold shift is 0.85 (inactive).
